Compound activity deposited in PubChem BioAssay by several laboratories.
EBV LMP1 NFkB – EBV LMP1-driven NF-kappaB luciferase reporter inhibitors, primary screen, cell-based, luminescence, single point; LMP1-induced NF-kappaB luciferase reporter cells; inhibition, % at 12.5 µM; 0.69% of 350,000 active; AID 504558, 2011; in the data active means inhibition above about 41%;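 further: 0% = neutral control wells and 100% = reference inhibitor control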
TWEAK Fn14 block – inhibitors of TWEAK-Fn14 signaling, primary screen, luciferase reporter cells, uHTS. TWEAK-stimulated Fn14 reporter cells, luciferase luminescence, 8 h. 2% of 360,000 active. inhibition, % at 10 µM. AID 1159606, 2016; in the data active means inhibition above about 50%
HSF1 inhib – HSF1 inhibitors in luciferase reporter cells, primary screen, cell-based, NIH3T3, luminescence | activity change, negative = inhibition, % at 7.5 µM (by protocol) | NIH3T3-HGL HSE-luciferase, MG132-induced, luminescence 8 h; hits give low values | AID 2098, 2009 | 0.77% of 300,000 active;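 active means more than half of replicate wells show activity change below -50%, luminescence cut by over half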;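 further: luciferase reports HSF-1 transcriptional activity via heat shock element; 0% = median of DMSO wells and -100% = zero luminescence signal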
HSF-1 act – HSF-1 activators, primary screen, NIH3T3-HGL cells, MG132 stress, luminescence, single point | NIH3T3-HGL HSF-1 luciferase reporter, 8 h; 100% = twice DMSO control signal | activation, % at 9 µM | 1.7% of 300,000 active;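 active means mean replicate activation of at least 50% with a set share of replicates each reaching 50%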;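 further: 0% = median of the neutral control wells and 100% = twice that signal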
TROY NFkB inh – inhibitors of TROY-driven NF-kB signaling, primary screen, Q293 LMP1-TROYcd cells, NF-kB luciferase, uHTS. Q293 LMP1-TROYcd NF-kB luciferase reporter, 4 h. inhibition, % at 10 µM. 0.98% of 360,000 active. AID 1347056, 2019;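 active means compounds whose plate-normalised and pattern-corrected inhibition of the luciferase reporter signal at the single screening dose is 50% or more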
HSP90 refold inh – HSP90 inhibitors, primary screen, cell lysate, luminescence; Rabbit reticulocyte lysate, luciferase refolding luminescence, 3 h; 0.91% of 290,000 active; inhibition, % at 5.6 µM; Heat shock protein HSP 90 (rabbit reticulocyte lysate; luciferase refolding);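 active means inhibition above the screen-wide mean plus 3 SD, computed separately per campaign, cut at about 16% in these data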;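 further: 0% = DMSO wells and 100% = 60 µM geldanamycin wells; inhibitors lower the luminescence because luciferase stays unfolded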
HSP90 inh confirm – HSP90 inhibitors, confirmation, cell lysate, luminescence. rabbit reticulocyte lysate, luciferase refolding luminescence, 3 h. shares compounds with HSP90 refold inh. inhibition, % at 5.9 µM. 64% of 2,300 active; in the data active means inhibition above about 18%;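 further: 0% = vehicle wells and 100% = reference inhibitor wells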
luciferase ctr – firefly luciferase inhibitors, HSP90 counter-screen, confirmation, artefact control for HSP90 inhibitor project, biochemical, luminescence, triplicate. shares compounds with HSP90 refold inh. purified native firefly luciferase. inhibition, % at 5.9 µM. 48% of 2,300 active. AID 1847, 2009;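 active means inhibition above the mean inhibition of all tested sample wells plus 3 SD, cut at about 10% in these data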;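 further: 0% = DMSO with luciferase and 100% = wells lacking luciferase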
Target sequence (P08659 whole entry, looked up): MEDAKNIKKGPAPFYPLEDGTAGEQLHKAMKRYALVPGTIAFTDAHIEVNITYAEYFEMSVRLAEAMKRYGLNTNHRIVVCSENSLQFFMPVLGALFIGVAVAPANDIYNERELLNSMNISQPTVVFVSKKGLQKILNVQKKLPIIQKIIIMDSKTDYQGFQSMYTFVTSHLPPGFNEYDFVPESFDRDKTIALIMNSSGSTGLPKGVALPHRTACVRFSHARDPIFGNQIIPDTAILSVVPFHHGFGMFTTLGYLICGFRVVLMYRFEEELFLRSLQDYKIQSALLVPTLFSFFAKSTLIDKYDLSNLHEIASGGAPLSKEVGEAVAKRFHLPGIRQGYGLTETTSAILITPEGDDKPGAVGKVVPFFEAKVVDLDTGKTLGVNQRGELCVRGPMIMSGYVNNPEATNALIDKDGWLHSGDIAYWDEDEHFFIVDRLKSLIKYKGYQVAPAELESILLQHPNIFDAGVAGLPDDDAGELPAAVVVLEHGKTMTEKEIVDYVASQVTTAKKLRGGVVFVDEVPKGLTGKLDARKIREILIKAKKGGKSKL
* marks the source's active call; other numbers are inactive results; ? = inconclusive; . = not tested or not shown. Rows were chosen to be rich in hits. Some 4.7% of all compounds tested hit in one or more screens of this group.

SMILES | EBV LMP1 NFkB | TWEAK Fn14 block | HSF1 inhib | HSF-1 act | TROY NFkB inh | HSP90 refold inh | HSP90 inh confirm | luciferase ctr
O=C(/C=C\Nc1ccc2c(c1)OCO2)c1ccccn1 | 72* | 104* | -72* | -71 | 75* | 71* | 96* | 90*
Cc1ccc(-c2ccc(CN3C(C(C)C)C(=O)N(Cc4cn(CCC5OCCO5)nn4)CCS3(=O)=O)cc2)c(C)c1 (stereo not given) | . | 34 | . | . | 24 | . | . | .
Cc1cc(C(=O)Cn2nc(C(=O)O)c3ccccc3c2=O)c(C)n1-c1ccccc1 | 9 | 35 | -38 | -51 | 70* | 25* | 62* | 31*
O=C(Nc1cccc(C(=O)O)c1)Nc1cccc2ccccc12 | -10 | -23 | -8 | -15 | -42 | 19* | 32* | 15*
O=C(c1ccc([N+](=O)[O-])cc1)N1CCN(C(=O)c2ccco2)CC1 | -2 | -1 | -1 | -2 | -7 | 21* | 3 | -4
CC(C)(C)C(=O)Nc1ccc(-c2cc3cc(Cl)ccc3o2)cc1 | -8 | 58* | -54* | -61 | 61* | 40* | 24* | 12*
Cc1ccc2nc(SCc3ccc([N+](=O)[O-])cc3)nc(C)c2c1 | 7 | -49 | . | . | -13 | -5 | . | .
CCN(CC)c1ccc2cc(NC(=O)CCC(=O)O)c(=O)oc2c1 | 38 | 91* | 2 | 20 | 69* | 33* | 36* | -31
COc1ccc(NC(=O)Nc2nnc([C@@H]3C[C@H](O)[C@@H](CO)O3)s2)cc1 | . | -14 | . | . | -2 | . | . | .
CCC(C(=O)NC(C)(C)C)N(Cc1ccc(OC)cc1)C(=O)c1snc(C(N)=O)c1N (stereo not given) | 1 | -8 | . | . | -1 | . | . | .
C=CCc1ccc(OCc2ccc(C(=O)OC)o2)c(OC)c1 | -21 | -16 | 39 | 59* | -45 | 25* | 55* | -23
Cc1ccc(OCc2nc(-c3ccccn3)no2)c(Br)c1 | 38 | 85* | 9 | 26 | 36 | 40* | 65* | 61*
CCCc1nn(C)c(C(=O)Nc2ccccc2)c1Cl | -5 | 81* | -1 | 12 | 76* | 36* | 52* | 54*
Cc1ccc(OCc2ccc(C(=O)O)o2)cc1C | -9 | 0 | 10 | 45 | -72 | 70* | 71* | 5
CCn1nc(C)c(CN2CCN(Cc3cccc(OC)c3)C(CCO)C2)c1C (stereo not given) | -16 | -28 | 3 | -13 | 2 | -5 | . | .
Cc1cc(C(=O)N/N=C/c2c(C)nn(-c3ccccc3)c2C)n[nH]1 | -7 | -15 | 26 | 18 | -30 | 7 | . | .
Cc1ccccc1NNC(=O)C(=O)NNc1ccccc1C | -26 | 10 | -1 | 19 | -32 | 2 | . | .
O=C(N/C(=C\c1cccs1)C(=O)N1CCCCCC1)c1ccccc1 | -3 | -22 | -3 | -2 | 1 | 31* | -1 | -20
COc1ccccc1C(=O)N(CCC1CCCN1C)c1nc2ccccc2s1 (stereo not given) | 2 | 101* | -72* | -71 | 89* | 67* | 70* | 69*
Cc1cccc(OCC(=O)N2CCc3ccccc3C2)c1C | -14 | -14 | . | . | -19 | . | . | .
Cc1c(NC(=O)c2ccccc2N)cccc1C(=O)O | 0 | -13 | -6 | -28 | -65 | 20* | 13 | -6
O=C(OCCO)c1c(-c2ccccc2)oc2c1C(OCCO)CCC2 (stereo not given) | . | 9 | . | . | -3 | . | . | .
COc1ccccc1C(=O)NNC(=O)c1ccc2ccccc2c1 | -8 | -12 | 7 | 12 | -13 | 18* | -3 | -14
COC(=O)c1sc(NC(=O)c2oc3ccccc3c2C)nc1C | 9 | -30 | 10 | 9 | -33 | 55* | 35* | -24
N#CC(Cc1cccc(CC(C#N)(c2ccccc2)c2ccccc2)c1)(c1ccccc1)c1ccccc1 | 6 | -10 | -14 | -19 | 3 | 40* | 11 | -7
SMILES | EBV LMP1 NFkB | TWEAK Fn14 block | HSF1 inhib | HSF-1 act | TROY NFkB inh | HSP90 refold inh | HSP90 inh confirm | luciferase ctr
NS(=O)(=O)c1cccc(NC(=O)c2ccccc2NS(=O)(=O)c2ccc(F)cc2)c1 | 2 | -11 | 5 | 39 | -1 | 2 | . | .
FC(F)(F)c1nc2nc(Cl)c(Cl)nc2[nH]1 | -1 | 9 | . | . | 4 | . | . | .
COc1ccc(NC(=S)Nc2ccc3nsnc3c2)cc1 | -13 | -4 | 40 | ? | -35 | 43* | 4 | -21
OCCN1CCN(c2ncnc3scc(-c4ccc(F)cc4)c23)CC1 | 10 | -34 | -4 | -12 | 4 | -4 | . | .
O=C(NC1CCCCC1)N1CCN(c2nc(-c3ccccc3)cs2)CC1 | 25 | -19 | -8 | -16 | 30 | -1 | . | .
COCCNC(=O)C(=O)NCCN1CCNCC1 | 4 | 11 | 2 | -8 | -2 | 34* | -2 | -8
CCOC(=O)CS(=O)(=O)c1nc(-c2ccc(F)cc2)cc(C(F)(F)F)n1 | 69* | 57* | 59 | 88* | 51* | 53* | -2 | -5
CCc1nnc(NC(=O)C2CCN(C(=O)c3ccco3)CC2)s1 | 7 | 8 | -1 | 11 | -4 | 0 | . | .
O=c1c2sc(-c3ccccc3)cc2nc2n1CCC2 | 24 | 74* | 0 | 6 | 22 | 24* | 48* | 32*
COc1cc(/C=C/C(C)=O)cc(OC)c1OC | 4 | 10 | 1 | 11 | 0 | 5 | . | .
CCCNC(=O)C1(C)CCCN(C(=O)COCc2ccccc2)C1 (stereo not given) | . | 12 | . | . | 0 | . | . | .
Cn1c(C2CCCN2C(=O)OC(C)(C)C)n[nH]c1=S (stereo not given) | -2 | 2 | 1 | 3 | 4 | 34* | -1 | -4
O=C(Nc1cccc2ncccc12)c1cc2ccccc2o1 | 0 | 13 | 8 | -5 | 6 | 4 | . | .
Cc1cc(NC(=O)c2ccc3sc([C@@H]4O[C@H](CO)[C@H](O)[C@H](O)[C@H]4O)nc3c2)n(C)n1 | . | 5 | . | . | 14 | . | . | .
O=C(Cn1ccc(=O)[nH]c1=O)c1ccc([N+](=O)[O-])o1 | -3 | -3 | . | . | -1 | . | . | .
